From PubChem BioAssay come the findings set out here.

The source made the active and inactive calls.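 How the source made its calls, unless noted: active means inhibition of the reporter signal at or above 50%; inactive means inhibition below 50%.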

Assay [1] is described as follows: inhibitors of TNFa-induced NFkB p65 translocation, primary screen, imaging, HUVEC, MLSMR starter and 10KST1 sets (AID 438;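 active means inhibition above 20% together with a positive visual image hit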;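 further: compound added about 3h40 before a 20 min TNFalpha stimulation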;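 on inhibition: signal is the nuclear over cytoplasmic p65 intensity ratio per well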). Conditions: HUVEC TNFa-induced p65 nuclear translocation; cell count: measured here: nuclei count (cytotoxicity indicator), at 2.08 µM; inhibition: at 2 µM, stronger effect = higher value, 0% TNFa-plus-vehicle, 100% no-TNFa wells.
Assay [2] is described as follows: inhibitors of mutant huntingtin aggregation, primary screen, imaging, exon1htt(103Q)mCFP cells, high-content imaging (AID 483;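 active means visual image review flags a hit and inhibition of aggregation exceeds 20%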;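 further: compound exposure lasted 3 days before fixation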;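 on nuclei count: percent of the per-plate median nuclei count of sample wells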). Particulars: exon1htt(103Q)mCFP cell line, aggregate imaging, at 2 µM; inhibition of aggregation: stronger effect = higher value; nuclei count: measured here: cell count, toxicity.
Assay [3] in a line: inhibitors of E-selectin induction by TNFa, primary screen, imaging, HUVEC, immunofluorescence, MLSMR starter and 10KST1 sets (AID 487;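 active means visually confirmed hit in the image check and inhibition above 20%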;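 on inhibition: signal is fraction of cell area covered by stained E-selectin grains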;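 on nuclei count: 100% = median nuclei count of all wells on the same plate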). Conditions: HUVEC TNFalpha-induced E-selectin immunofluorescence imaging, at 2 µM; inhibition: stronger effect = higher value; nuclei count: measured here: cell number, toxicity.
Assay [4] can be described thus: DUSP6 inhibitors restoring Erk phosphorylation by chemical complementation, primary imaging in DUSP6-transfected HeLa (AID 609;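 active means compounds giving at least 50% inhibition in the cell-based MKP-3 phosphatase rescue imaging test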;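 on inhibition: phospho-Erk level distribution per well compared with pooled transfected vehicle control wells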). Particulars: HeLa MKP-3 transfected, phospho-Erk imaging KS statistic, at 10 µM, cells stimulated with TPA for 15 min.
The target in assay [5] is Dual specificity protein phosphatase 6 (Homo sapiens) (UniProt Q16828). The description is as above. Particulars: HeLa MKP-3 transfected, phospho-Erk imaging KS statistic; at 10 µM; stronger effect = higher value; cells stimulated with TPA for 15 min.
Assay [6] has as its target Voltage-gated potassium channel subunit beta-2 (Rattus norvegicus) (UniProt P62483). The assay is described as follows: KvBeta enzyme negative modulators, primary screen, biochemical, NADPH fluorescence (AID 622;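 active means fluorescence slope higher than the sample average by over 3 SD, cut at about -0.22 in these data, passing the limit was not always enough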;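 further: slope of raw intensity against log time taken from 70 to 1610 s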). Conditions: recombinant KvBeta, 4-cyanobenzaldehyde reduction, at 10 µM, stronger effect = higher value.
For assay [7] the target is unchanged. As to the kind of experiment: KvBeta positive modulators, primary screen, biochemical, NADPH fluorescence (AID 623;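 active means NADPH fluorescence slope more negative than the mean of all samples by about 3 SD, 99.7% confidence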;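 further: fluorescence intensity change per second fitted from 20 to 320 s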). Conditions: Recombinant KvBeta, NADPH fluorescence decrease slope, 10 min; at 10 µM; stronger effect = lower value.
For assay [8], the target named is Alpha-2C adrenergic receptor (Homo sapiens) (UniProt P18825). As to the kind of experiment: modulators of alpha2C/GIRK thallium flux, primary screen, cell-based, HEK293 alpha2C/GIRK1/2 (AID 624;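 active means fluorescence slope after compound addition differing from the mean of all screened samples at 99.7% confidence, in either direction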;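 further: slope of fluorescence ratio to pre-addition baseline per second over 15 to 24 s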). Particulars: thallium flux BTC fluorescence, at 10 µM, actives lie on both sides.
The target in assay [9] is Muscarinic acetylcholine receptor M4 (Homo sapiens) (UniProt P08173). As to the kind of experiment: compounds altering M4/GIRK thallium flux, either direction, primary screen, M4 allosteric agonist project, cell-based, HEK293 M4/GIRK, BTC-AM (AID 625;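 active means fluorescence slope after compound addition differing from the mean of all tested samples at 99.7% confidence, mostly higher but some lower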;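 further: thallium influx through GIRK channels coupled to M4 in HEK293 cells with BTC-AM dye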). Conditions: at 10 µM, actives lie on both sides.
Assay [10] can be described thus: inhibitors of larval lipid processing in zebrafish, primary screen, whole organism, PED6 fluorescence, gall bladder and intestine (AID 686;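 active means a full or partial loss of lipid-probe fluorescence in the fish gall bladder, intestine or both, judged by eye; inactive means no fluorescence loss, or compound toxic to the fish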;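 further: larvae 5 to 7 days old with five fish per well; signal comes from phospholipase A2 cleavage of quenched PED6 carried via bile; overnight exposure to compound and PED6 before scoring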). Conditions: Zebrafish larvae PED6 lipid processing, fluorescence scoring; screened at 20 µM (by protocol).
Assay [11] is described as follows: inhibitors of Chlamydomonas gravitaxis, primary screen, whole organism, Chlamydomonas reinhardtii, WT vs cilia-less mutant, absorbance, 96-well (AID 463189;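 active means inhibition at or above 50% relative to wild type and mutant plate controls; inactive means inhibition below 50%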;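 further: 0% = wild type cc124 cells in DMSO and 100% = ciliumless bld1 mutant cells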). Conditions: OD600 absorbance, 2 days, at 10 µM, stronger effect = higher value.
Assay [12] can be described thus: inhibitors of Sendai virus-induced IRF3 signaling, primary screen, TLR/RLR signaling modifier project, cell-based, Sendai virus stimulus, luciferase, 10K MLSCN set (AID 602276;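 active means inhibition at or above 50% at 10 µM; inactive means inhibition below 50%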;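 further: firefly luciferase from ISG56 promoter only with Renilla not read in this screen; 0% = Sendai virus plus DMSO and 100% = medium plus DMSO without virus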). Conditions: HEK293 RL24 IRF3 luciferase reporter, at 10 µM, stronger effect = higher value.
Assay [13] can be described thus: inhibitors of poly I:C-induced TLR3 signaling, primary screen, cell-based, poly I:C stimulus, luciferase, 10K MLSCN set (AID 602277). Conditions: HEK293-TLR3 RL24 IRF3 luciferase reporter, at 10 µM, stronger effect = higher value.
[14] abbreviates: measured here: cell density z-score.
The mark [15] stands for this setting: measured here: nuclear c-Myc green intensity z-score.
[16] abbreviates: measured here: nuclear pErk red intensity z-score, stronger effect = higher value.

Alpha-2C adrenergic receptor (Homo sapiens), sequence (P18825 whole entry, looked up): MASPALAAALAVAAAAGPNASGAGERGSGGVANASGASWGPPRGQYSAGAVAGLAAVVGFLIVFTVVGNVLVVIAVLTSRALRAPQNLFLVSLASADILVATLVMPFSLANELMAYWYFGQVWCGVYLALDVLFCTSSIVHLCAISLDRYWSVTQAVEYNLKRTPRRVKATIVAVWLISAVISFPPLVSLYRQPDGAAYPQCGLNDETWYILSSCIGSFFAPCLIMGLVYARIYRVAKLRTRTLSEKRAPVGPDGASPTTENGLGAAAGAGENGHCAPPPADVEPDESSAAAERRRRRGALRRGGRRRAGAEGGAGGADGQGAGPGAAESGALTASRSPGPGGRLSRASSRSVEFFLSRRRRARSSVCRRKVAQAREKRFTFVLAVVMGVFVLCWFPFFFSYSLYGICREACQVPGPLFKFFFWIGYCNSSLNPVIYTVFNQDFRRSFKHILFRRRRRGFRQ
Muscarinic acetylcholine receptor M4 (Homo sapiens), sequence (P08173 whole entry, looked up): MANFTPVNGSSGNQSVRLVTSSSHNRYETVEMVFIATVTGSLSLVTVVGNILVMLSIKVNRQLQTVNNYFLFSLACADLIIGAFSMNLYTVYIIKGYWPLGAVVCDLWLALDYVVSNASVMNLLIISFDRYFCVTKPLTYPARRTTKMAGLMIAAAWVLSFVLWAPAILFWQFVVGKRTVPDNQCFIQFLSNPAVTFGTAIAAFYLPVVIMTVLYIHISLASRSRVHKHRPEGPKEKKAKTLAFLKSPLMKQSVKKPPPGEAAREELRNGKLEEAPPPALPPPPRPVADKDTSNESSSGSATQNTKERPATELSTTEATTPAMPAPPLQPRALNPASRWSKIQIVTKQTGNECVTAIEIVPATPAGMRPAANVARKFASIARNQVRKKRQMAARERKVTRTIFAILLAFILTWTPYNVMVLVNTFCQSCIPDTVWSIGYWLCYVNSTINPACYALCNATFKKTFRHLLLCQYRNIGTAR
Voltage-gated potassium channel subunit beta-2 (Rattus norvegicus), sequence (P62483 whole entry, looked up): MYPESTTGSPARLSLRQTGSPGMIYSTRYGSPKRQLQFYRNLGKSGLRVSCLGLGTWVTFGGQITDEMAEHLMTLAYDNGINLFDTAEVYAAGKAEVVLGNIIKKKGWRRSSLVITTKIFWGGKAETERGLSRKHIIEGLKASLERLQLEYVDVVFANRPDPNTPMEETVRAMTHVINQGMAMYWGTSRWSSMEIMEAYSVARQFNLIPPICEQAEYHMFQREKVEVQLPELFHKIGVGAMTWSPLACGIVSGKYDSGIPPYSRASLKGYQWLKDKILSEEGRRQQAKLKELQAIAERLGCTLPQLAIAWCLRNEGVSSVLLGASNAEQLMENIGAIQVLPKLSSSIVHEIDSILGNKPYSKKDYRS
Dual specificity protein phosphatase 6 (Homo sapiens), sequence (Q16828 whole entry, looked up): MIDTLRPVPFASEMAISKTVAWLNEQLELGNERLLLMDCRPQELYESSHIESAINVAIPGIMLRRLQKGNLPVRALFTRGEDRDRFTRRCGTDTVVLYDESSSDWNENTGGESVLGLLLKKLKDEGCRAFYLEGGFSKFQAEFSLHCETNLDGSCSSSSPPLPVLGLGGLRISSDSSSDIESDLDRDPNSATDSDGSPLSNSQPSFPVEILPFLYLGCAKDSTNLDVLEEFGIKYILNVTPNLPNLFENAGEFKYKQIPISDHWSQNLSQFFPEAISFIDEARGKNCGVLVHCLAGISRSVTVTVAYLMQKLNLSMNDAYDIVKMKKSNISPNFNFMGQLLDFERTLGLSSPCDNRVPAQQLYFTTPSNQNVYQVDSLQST

What is called inhibition is the change of the read-out against control, counted positive when it falls. With `C=CCNc1nnc(SC2CC(=O)N(c3ccc(OC)cc3)C2=O)s1` (stereo not given), in assay [1], the cell count is 474. Further, the inhibition in assay [1] is -3.2% (inactive); in assay [3], -46.1% (inactive); in [5], 5.95% (inactive); in [11], 34% (inactive); in assay [12] it was 12.1% (inactive); in assay [13], -1.97% (inactive). Also, the inhibition of aggregation in assay [2] was -17.3% (inactive). Also, the nuclei count in assay [2] is 121%; in assay [3], 151%. The z-score was -0.38 in assay [4] (setting [14]), -0.537 in assay [4] (setting [15]) and 0.655 in assay [4] (setting [16]). Besides, the fluorescence slope in assay [6] was -0.391 (inactive); in assay [9], 0.00596 (inactive). The NADPH fluorescence slope in [7] was -3.8e-05 (inactive). The slope in assay [8] was 0.00566 (inactive). In addition, the compound was classed as inactive in assay [10].

Regarding `CCCN(CCC)C(=O)CC(c1ccc(F)cc1)c1ccco1` (stereo not given), the cell count in assay [1] was determined as 558. Further, the inhibition is -1.8% (inactive) in assay [1]; -37.9% (inactive) in [3]; 11.9% (inactive) in assay [5]; 27.9% (inactive) in assay [11]; 19.1% (inactive) in [12]; 23% (inactive) in assay [13]. For the same compound, the inhibition of aggregation in assay [2] is 24.6% (inactive). Besides, the nuclei count in [2] came to 92.6%; in assay [3], 108%. Further, the z-score in [4] (setting [14]) is 0.533; in assay [4] (setting [15]) it was -0.963; in assay [4] (setting [16]), -0.846. Moreover, the fluorescence slope in assay [6] is -0.467 (inactive); in [9], 0.00507 (inactive). Besides, the NADPH fluorescence slope in assay [7] is -2.2e-05 (inactive). In addition, in [8], the slope was 0.0041 (inactive). Also, in assay [10], the result was inactive.

For `Cn1c(=O)c2c(nc(NCc3ccc4c(c3)OCO4)n2Cc2ccccc2F)n(C)c1=O`, the cell count in [1] was determined as 651. For the same compound, the inhibition was -4.2% (inactive) in assay [1]; -161% (inactive) in [3]; 1.9e-07% (inactive) in assay [5]; 38.3% (inactive) in assay [11]; -2.97% (inactive) in [12]; 10.4% (inactive) in assay [13]. Besides, in assay [2], the inhibition of aggregation is 37.8% (active). The nuclei count worked out at 50.9% in [2] and 126% in assay [3]. Moreover, the z-score in assay [4] (setting [14]) was -0.011; in assay [4] (setting [15]) it was -1.47; in [4] (setting [16]), 0.345. The fluorescence slope was -0.45 (inactive) in assay [6] and 0.00703 (inactive) in [9]. Also, in [7], the NADPH fluorescence slope was -0.000288 (inactive). Also, the slope in assay [8] is 0.00635 (inactive). Besides, the outcome in [10] was inactive.

Regarding `CCN(CC)CCN1C(=O)C(O)=C(C(=O)c2cccs2)C1c1ccccn1` (stereo not given), in assay [1], the cell count was found to be 503. Also, the inhibition was 1.8% (inactive) in assay [1]; -7.4% (inactive) in assay [3]; -0.608% (inactive) in assay [5]; -9.88% (inactive) in [11]; 4.53% (inactive) in assay [12]; 12% (inactive) in [13]. Moreover, the inhibition of aggregation in [2] is -4.1% (inactive). Further, the values for the nuclei count in assay [2] and in [3] were 102% and 120%, respectively. For the same compound, the results for the z-score in assay [4] (setting [14]), in assay [4] (setting [15]) and in assay [4] (setting [16]) were -0.956, 0.653 and -1.67, respectively. Further, the fluorescence slope in [6] is -0.468 (inactive); in assay [9] it was 0.0052 (inactive). Moreover, the NADPH fluorescence slope in assay [7] was -0.000108 (inactive). Further, the slope in assay [8] is 0.00594 (inactive). Moreover, in assay [10], the call was inactive.

For the compound `O=C(NCC(F)(F)F)N1CCOCC1`, the cell count in assay [1] turned out to be 663. Also, the inhibition is 11.2% (inactive) in assay [1]; -23.9% (inactive) in assay [3]; -13.3% (inactive) in assay [5]; 33.2% (inactive) in assay [11]; 9.24% (inactive) in [12]; 15.3% (inactive) in [13]. In [2], the inhibition of aggregation is 14.7% (inactive). Moreover, the nuclei count in assay [2] was determined as 106%; in assay [3], 102%. The z-score in assay [4] (setting [14]) was determined as 0.272; in [4] (setting [15]) it was 0.0222; in assay [4] (setting [16]), 0.9. Also, the fluorescence slope in assay [6] was -0.508 (inactive); in [9], 0.00517 (inactive). Moreover, the NADPH fluorescence slope in [7] is -3.8e-05 (inactive). Besides, the slope in assay [8] is 0.0049 (inactive). The call in [10] was inactive.
